Laboratory results as given in PubChem BioAssay (NCI).
Compounds without any hit were thinned out: in the full panel of roughly 79,000, 15% have a hit. Active and inactive are the calls of the source. No stated cut-off is given here; in the data, active means growth inhibition above about 70%; inactive means the rest.

test: NCI Yeast Anticancer Drug Screen. Data for the bub3 strain (AID 167); details: S. cerevisiae bub3 mutant strain, active compounds read high; at 50.0 µM unless noted
In short: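 Mutant yeast screening strain plus compound; vehicle-treated cultures serve as the 0% inhibition reference.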

Structure (SMILES)	growth inhibition
O=C1C=C(Nc2ccccc2)C(=O)C=C1Nc1ccccc1	4.15% (inactive)
CCOC(=O)c1c(C)[nH]c(C(=O)CCN(C)C)c1C	2.1% (inactive)
CCN(Cc1ccccc1)c1nnnn1-c1ccccc1	12.1% (inactive)
CC1CC(C)OC(c2ccccc2Cl)O1 (centres undefined)	12.7% (inactive)
CC(=O)OC1CCC2(C)C3CCC4(C)C(C(C)CCCC(C)C)CCC4C3C3CC32C1 (centres undefined)	-3.05% (inactive)
CCCCOC(=O)C1CN2C=CC=NC2=NC1(C(F)(F)F)C(F)(F)F (centres undefined)	3.35% (inactive)
NC(Cc1cc(Br)c(Oc2ccc(O)cc2)c(Br)c1)C(=O)O (centres undefined)	2.55% (inactive)
CCCCCCC1OC(C)C(C)O1 (centres undefined)	-3.95% (inactive)
O=[N+]([O-])/C=C/c1cn(CCCCCCCCCCCCn2cc(/C=C/[N+](=O)[O-])c3ccccc32)c2ccccc12	-19.4% (inactive)
O=C(O)C1CCc2ccccc21 (centres undefined)	-26.6% (inactive)
C=CCN(CC=C)C(=O)Nc1cccc(C)c1	-2.6% (inactive)
CC1Sc2ccccc2-c2[nH]c3ccccc3c21 (centres undefined)	31.7% (inactive)
O=C1OCC=C1Sc1ccccc1	-2.4% (inactive)
O=C1C(CN2CCCC2)CCCC1CN1CCCC1 (centres undefined)	7.3% (inactive)
Cc1cc(=O)oc2nn(CCO)c(C)c12	-10.6% (inactive)
O=C(OC1OCC(OCc2ccccc2)C(OCc2ccccc2)C1OCc1ccccc1)c1ccccc1 (centres undefined)	-4.2% (inactive)
O=S(=O)(Cl)c1ccc(Cl)cc1	-16.6% (inactive)
OCC#CC#CCO	-15.8% (inactive)
Nc1nnc2nc(C3(c4nc5nnc(N)n5[nH]c4=O)CCCC3=O)c(=O)[nH]n12	4.6% (inactive)
